Pf Dd2 inh – qHTS Primary assay for Inhibitors of Plasmodium falciparum Dd2 growth in vitro. P. falciparum Dd2 growth, SYBR Green, 72 h. actives 4.3% (n = 120,000). AID 1347417, 2020. Potency, µM (top dose mostly 28.9 µM), for inactives: top-dose activity, negative = inhibition, hits mostly inhibitors; active = well fitted inhibition curve with a large enough effect;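 note: plate controls were DMSO vehicle for no effect and reference drug for full effect; nearly all actives have a fitted effect of over 65% in size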
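Infected erythrocytes (Dd2, 0.3% parasitemia, 2.5% hematocrit final) are added to compound in RPMI-1640/Albumax II medium, grown 72 h at 37C in low oxygen, then lysed with saponin/Triton-X containing SYBR Green and read by fluorescence.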
* marks the source's active call; other numbers are inactive results; [ ] = another dose, or the depositor's remark. This excerpt belongs to a sample that is enriched for hits. Potency is the fitted concentration of half-maximal effect.

Results for COCc1cc(CC2(NCc3ccc(OC)cc3)COC2)no1 ?
Pf Dd2 inh: -12%[44.1 µM]

What do the screens show for `CCc1noc([C@@H]2CC(F)(F)CN2C(=O)c2ccc(OC)nc2)n1`?
Pf Dd2 inh: 35%

What do the screens show for `CN1C(=O)C2(CCN(C(=O)C3CCCC3)CC2)c2ccccc21`?
Pf Dd2 inh: 13%

What do the screens show for `CC1(C(=O)O)CCN(S(=O)(=O)c2ccccc2)CC1`?
Pf Dd2 inh: -24%[44.1 µM]

What do the screens show for `CNC1CCc2nn(CC3CC3)c(=O)n2CC1` (stereo not given)?
Pf Dd2 inh: 32%

How did Cc1ccc(C)c(NC(=O)CN2C(=O)COc3ccc(Cl)cc32)c1 do in these assays?
Pf Dd2 inh: 15%

How did CC(C)C1CN(S(=O)(=O)C2CC2)CCC(=O)N1Cc1ccc(F)cc1 (stereo not given) do in these assays?
Pf Dd2 inh: 2%

Results for COCc1noc([C@@H]2CN(C(=O)CC3=CCCCC3)C[C@H]2CO)n1 ?
Pf Dd2 inh: -4%

How did CCCC1=Nc2cc(C(=O)NC(C)c3ccccc3)ccc2Sc2ccc(C)cc21 (stereo not given) do in these assays?
Pf Dd2 inh: -14%

How did COc1cccc(C(=O)NC2CCN(C(=O)c3cc4c(=O)[nH]c(C)cn4n3)CC2)c1 do in these assays?
Pf Dd2 inh: inactive

How did CCOc1ccc(C(=O)Nc2onc3c2CCCC3)cc1 do in these assays?
Pf Dd2 inh: 24%

How did CNC(=O)[C@@H]1CN(C(=O)Cc2ccc(Br)cc2)C[C@H]1CO do in these assays?
Pf Dd2 inh: 13%

What do the screens show for `O=C(c1ccccc1)N1CCCN(c2cc(-c3ccc(Cl)cc3)[nH]n2)CC1`?
Pf Dd2 inh: 0%

Results for CCc1ccccc1NC(=O)C1CCCN(S(=O)(=O)c2cccc3nsnc23)C1 (stereo not given) ?
Pf Dd2 inh: -24%

Results for O=C1NCc2ccccc2CC12CCCCN2Cc1cccc(O)c1 (stereo not given) ?
Pf Dd2 inh: -20%

Results for Cc1cc2c(n1-c1ccc(C(=O)NCc3cccc(Br)c3)cc1)CCC(C)C2 (stereo not given) ?
Pf Dd2 inh: 11µM*

Results for CC(=O)c1ccc(NC(=O)c2nc3ccccc3nc2N2CCCCC2)cc1 ?
Pf Dd2 inh: inactive

How did Cc1nn(CC(=O)NCc2ccc(N(C)C)cc2)c(=O)c2nc(C(C)C)sc12 do in these assays?
Pf Dd2 inh: inactive

Results for O=C(Nc1cccc(F)c1)N1CC2CC(C1)[C@H]1CCCC(=O)N1C2 (stereo not given in full) ?
Pf Dd2 inh: -1%

What do the screens show for `Cc1ccc(NC(=O)N2CCC3(CC2)CC(Cc2nc(-c4ccccc4)no2)CCO3)cc1C` (stereo not given)?
Pf Dd2 inh: 8.9µM*

Results for CN(C)Cc1nnc(C2CC(NC(=O)c3ccc4nccn4c3)C2)n1C (stereo not given) ?
Pf Dd2 inh: -3%

What do the screens show for `O=C(CCC1CCCN(Cc2cnc(-c3ccccc3)s2)C1)Nc1ccccc1F` (stereo not given)?
Pf Dd2 inh: 14µM*

What do the screens show for `CC(=O)N1CCC2(CC1)CN(C(=O)c1ccc(Cl)cc1)CCO2`?
Pf Dd2 inh: 4%

What do the screens show for `Cc1ccc(-n2nc3n(c2=O)CCN([S+](C)(=O)[O-])C3)cc1`?
Pf Dd2 inh: -12%[44.1 µM]

What do the screens show for `COCCNc1nc(-c2c(C)noc2C)cc2cc(CO)oc12`?
Pf Dd2 inh: -10%[44.1 µM]

How did COc1cccc(CNC(=O)[C@@H]2C[C@@H](O)CN2C2CCN(C(=O)c3nccc4ccccc34)CC2)c1 do in these assays?
Pf Dd2 inh: inactive

Results for O=C(NCCn1c(=O)c(=O)[nH]c2ccccc21)C1CC(=O)N(c2n[nH]c3ccccc23)C1 (stereo not given) ?
Pf Dd2 inh: inactive

What do the screens show for `CC(C)NC(=O)N1CCN(C(=O)c2ccc(N(C)C)cc2)C[C@H]1C(=O)N[C@@H](CC1CCCCC1)C(N)=O`?
Pf Dd2 inh: -26%

How did CCOCC(=O)N1CCC(N2CC(OCC3CC3)C23CCCCC3)CC1 (stereo not given) do in these assays?
Pf Dd2 inh: 5µM*

How did Cc1noc(C)c1CC(=O)N[C@@H]1CN(c2ccccn2)C[C@H]1CN(C)C do in these assays?
Pf Dd2 inh: 5%

What do the screens show for `O=C(c1ccccc1F)N1CCC2(Cc3ccccc3NC2=O)C1` (stereo not given)?
Pf Dd2 inh: inactive

How did COCC(=O)NC[C@H]1C[C@@H]2CCN1C[C@@H]2c1cc(-c2ccc3ccccc3c2)nn1C do in these assays?
Pf Dd2 inh: inactive

What do the screens show for `N#Cc1cccc(CN2CC(COc3ccccc3)C3(C2)CN(c2ccccc2)C3)c1` (stereo not given)?
Pf Dd2 inh: -18%[44.1 µM]

How did CC(C)CC(=O)NCC1Cn2cccc2C(=O)N1Cc1ccccc1 (stereo not given) do in these assays?
Pf Dd2 inh: -2%

Results for O=C(Nc1ccc(-c2nnc3n2CCCC3)cc1)Nc1cccc(Cl)c1 ?
Pf Dd2 inh: -8%

Results for COc1ccccc1-c1noc(-c2nc(-c3ccncc3)no2)n1 ?
Pf Dd2 inh: -8%

What do the screens show for `CS(=O)(=O)N1CCOc2ccc(CCC(=O)N3CCCCC3)cc2C1`?
Pf Dd2 inh: inactive

What do the screens show for `O=C(Nc1nc2n(n1)C(c1ccccc1)C=C(c1ccccc1)N2)c1ccc(Cl)c([N+](=O)[O-])c1` (stereo not given)?
Pf Dd2 inh: 8.9µM*

Results for CCNC(=O)N1CC(c2nnc(-c3ccncc3)o2)C2(CCOCC2)C1 (stereo not given) ?
Pf Dd2 inh: inactive

What do the screens show for `FC(F)(F)c1ccc(CN2CCCC3(CC(Cc4ccccc4)=NO3)C2)cc1` (stereo not given)?
Pf Dd2 inh: -15%

How did COC1CCC12CCN(C(=O)c1ccc(C#N)cc1)CC2 (stereo not given) do in these assays?
Pf Dd2 inh: 20%

What do the screens show for `Cc1ccc2nc(Cl)c3cc(C(=O)NC4CCCCCC4)sc3c2c1`?
Pf Dd2 inh: -6%

How did COCCCNC(=O)c1c(C)oc2c1CN(Cc1ccc(F)cc1)CC2 do in these assays?
Pf Dd2 inh: -23%

Results for O=S1(=O)CCC(Cc2nc(-c3ccccn3)nn2Cc2ccccc2)C1 (stereo not given) ?
Pf Dd2 inh: -15%

How did COC(=O)c1cncc(N2CCCC3(CCC(=O)N(Cc4ccccc4)C3)C2)n1 (stereo not given) do in these assays?
Pf Dd2 inh: 6%

What do the screens show for `CCOC(=O)/C(C#N)=C/c1ccc(-c2ccccc2)o1`?
Pf Dd2 inh: 5%

What do the screens show for `Cc1ccccc1-c1nnc(CN2CCN(c3cc(Cl)ccc3C)CC2)o1`?
Pf Dd2 inh: -10%

Results for CCN(C(=O)Cn1ccn2nc(-c3ccc(F)cc3)c(CO)c2c1=O)c1ccccc1 ?
Pf Dd2 inh: -4%

How did CCCN(CCC)C(=O)C1CCCN(c2ncnc3onc(-c4ccc(F)cc4)c23)C1 (stereo not given) do in these assays?
Pf Dd2 inh: -9%

Results for CC(=O)Nc1ccc(Nc2ncnc3c2c(-c2ccccc2)cn3-c2ccc(C)c(Cl)c2)cc1 ?
Pf Dd2 inh: 7.1µM*

Results for CCOc1ccc(OCC)c(NC(=O)C2CCCN(S(=O)(=O)c3cc(Br)cc4c3N(C(=O)CC)CC4)C2)c1 (stereo not given) ?
Pf Dd2 inh: 7.9µM*

Results for CCOC(=O)c1[nH]c(C)c(CCC(=O)N2CCN(c3ccc(Cl)cc3)CC2)c1C ?
Pf Dd2 inh: 3.5µM*

How did COCCN1CCOC[C@H]2CCN(C(=O)c3ocnc3C)C[C@H]21 do in these assays?
Pf Dd2 inh: -11%

How did Cc1ncsc1CN1CCCN(S(C)(=O)=O)C(c2ccccc2)CC(=O)NCC1 (stereo not given) do in these assays?
Pf Dd2 inh: 0%

Results for CCC1CCCCN1CCCNC(=O)c1ccc2c(c1)N(Cc1cccc(Cl)c1)C(=O)c1ccccc1S2(=O)=O (stereo not given) ?
Pf Dd2 inh: -6%

What do the screens show for `COCc1cc(CC2(NC3CCN(C(C)=O)CC3)COC2)no1`?
Pf Dd2 inh: -8%[44.1 µM]

Compound activity (PubChem BioAssay)
